Shown are actives, neighbours in structure and some others; about 3.1% of the full set was active somewhere.
A549 tox = counter-screen for Nrf2 inhibitors: cytotoxicity in A549 cells. A549 ARE-Fluc cells, CellTiter-Fluor viability, 18-24 h. Potency, µM (top dose mostly 46 µM), without a hit: at the highest dose activity change, negative = cytotoxicity, most hits filed as inhibitors. 0.16% of 390,000 active. AID 504648; further: potency means the concentration at half of the fitted maximal effect; on the % scale 0 is the no-effect control and ±100 the full control effect
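Cytotoxicity counterscreen: CellTiter-Fluor fluorescence was measured in A549 ARE_Fluc cells after 18-24 h of compound exposure in a concentration series. The subsequent BugLite luminescent read reports ARE-luciferase activity.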
TrxR1 inh = inhibitors of rat thioredoxin reductase 1; O89049; recombinant rTrxR1, NADPH fluorescence consumption, selenite substrate; Potency, µM (top dose mostly 114 µM), without a hit: at the highest dose activity change, negative = inhibition, hits mostly inhibitors; 1% of 390,000 active; AID 588453; further: potency means the concentration at half of the fitted maximal effect; on the % scale 0 is the no-effect control and ±100 the full control effect; nearly all actives have a fitted effect of over 65% in size
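Rat TrxR1 (90 nM in the dispensed reagent) was pre-reduced with 400 uM NADPH for 5 min at room temperature, then incubated with compound for 15 min. After 400 uM selenite was added, NADPH fluorescence (Ex 340/Em 450 nm) was followed for 8 min.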
Mito fusion act = inhibitors of mitochondrial division or activators of mitochondrial fusion. S. cerevisiae fusion-defective mutant growth rescue, CellTiterGlo 48 h. Potency, µM (top dose mostly 46.1 µM), without a hit: at the highest dose growth rescue (activation), usual class: activators. 0.23% of 320,000 active; further: potency means the concentration at half of the fitted maximal effect; % of control where 0% means no effect; nearly all actives have a fitted effect of over 45% in size
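Temperature-sensitive fusion-defective S. cerevisiae (e.g. fzo1-1, mgm1-5) were grown with compound in YPEG medium (3% ethanol, 3% glycerol) for 48 hours at 37C. Growth rescue was measured as viability by CellTiterGlo luminescence after 10 minutes at ambient.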
TrxR1 substrate = substrates of rat thioredoxin reductase 1. O89049. purified TrxR1 substrate turnover, NADPH consumption readout. Potency, µM (top dose mostly 114 µM), without a hit: at the top dose activity change, negative = substrate turnover. 0.01% of 390,000 active; further: potency means the concentration at half of the fitted maximal effect; on the % scale 0 is the no-effect control and ±100 the full control effect; nearly all actives have a fitted effect of over 50% in size
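Rat TrxR1, dispensed at 90 nM, was prereduced with 400 uM NADPH (final) for 5 min at ~22 deg C, then incubated with compound 15 min before 400 uM selenite. A first-read NADPH fluorescence drop versus no-compound background flagged substrates.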
Nrf2 block = Nrf2 pathway inhibition; 2.1% of 360,000 active; Potency, µM (series often up to 46 µM), for the others: top-dose activity change, negative = inhibition, actives largely listed as inhibitors; A549 ARE-Fluc reporter, luciferase luminescence, 18-24 h; further: potency means the concentration at half of the fitted maximal effect; on the % scale 0 is the no-effect control and ±100 the full control effect; nearly all actives have a fitted effect of over 60% in size
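Reporter: ARE-Fluc in A549. Exposure: 18-24 h, 37 °C, 5% CO2, 5% FBS OPTI-MEM. Readouts: fluorescent cytotoxicity (CellTiter-Fluor), then luminescent Nrf2 signal after BugLite.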
IDH1 R132H inh = human IDH1 R132H inhibition. O75874. IDH1-R132H enzyme, NADPH consumption, diaphorase/resazurin fluorescence. Potency, µM (highest dose often 76.6 µM), for inactives: top-dose activity change, negative = inhibition, hits mostly inhibitors. 0.093% of 390,000 active. AID 602179; further: potency means the concentration at half of the fitted maximal effect; on the % scale 0 is the no-effect control and ±100 the full control effect; nearly all actives have a fitted effect of over 65% in size
Target sequence (O75874 whole entry R132H, stated change not applied): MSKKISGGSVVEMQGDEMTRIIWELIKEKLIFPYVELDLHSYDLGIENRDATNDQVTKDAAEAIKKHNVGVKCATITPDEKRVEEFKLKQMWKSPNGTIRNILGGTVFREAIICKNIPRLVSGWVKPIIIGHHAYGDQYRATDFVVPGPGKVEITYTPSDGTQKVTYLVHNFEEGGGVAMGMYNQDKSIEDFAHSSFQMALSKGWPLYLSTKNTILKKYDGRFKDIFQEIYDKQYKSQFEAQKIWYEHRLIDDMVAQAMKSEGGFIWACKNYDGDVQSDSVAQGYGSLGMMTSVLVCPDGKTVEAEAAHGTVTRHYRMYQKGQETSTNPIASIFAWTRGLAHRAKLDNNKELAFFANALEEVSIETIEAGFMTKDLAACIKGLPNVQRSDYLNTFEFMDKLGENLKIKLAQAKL
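IDH1-R132H (0.5 ug/mL dispensed) in pH 7.5 Tris buffer was preincubated 30 min with compound, then given a substrate mix of 0.016 mM NADPH and 2 mM alpha-KG for 80 min at room temperature; remaining NADPH was read by diaphorase/resazurin fluorescence.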
Resorufin autofl = autofluorescence interference, mutant IDH1 hit counter-screen | AID 623980 | Resorufin detection reagent fluorescence interference, cell-free | 750 tested, under 10 active | shares compounds with IDH1 R132H inh | inhibition of signal, % at 51.2 µM;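 further: 0% = wells with normal resorufin and full inhibition = wells lacking resorufin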
IDH1 WT = wild-type IDH1 (human) inhibition counterscreen. shares compounds with IDH1 R132H inh. WT IDH1 enzyme, NADPH diaphorase/resazurin fluorescence. Potency, µM (titrated, usually from 115 µM), for the others: top-dose activity change, negative = inhibition, hits mostly inhibitors. 9% of 750 active. AID 623995;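 further: potency means the concentration at half of the fitted maximal effect; 0% = full WT IDH1 enzyme control and full inhibition = no enzyme wells; nearly all actives have a fitted effect of over 55% in size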
Target sequence (O75874 whole entry, looked up): as the sequence (O75874 whole entry R132H, stated change not applied) above, with H132R counted along it
mIDH1 confirm = mutant IDH1 (human) inhibition, confirmed; AID 624002; IDH1 R132H enzyme, NADPH diaphorase/resazurin fluorescence; Potency, µM (titrated, usually from 76.6 µM), inactives show at the top dose activity change, negative = inhibition, usual class: inhibitors; 83% of 750 active; shares compounds with IDH1 R132H inh; further: potency means the concentration at half of the fitted maximal effect; nearly all actives have a fitted effect of over 50% in size
* marks the source's active call; other numbers are inactive results; ? = inconclusive; · = no result given; [ ] = remark or other dose. The call rests on the fitted dose curve; in most records, active means well fitted curve in the direction sought with a large enough effect; inconclusive means small, poorly fitted or top-dose-only effect, or another doubt; inactive means no such curve, though single readings can be large; an effect the other way counts as inactive or inconclusive.

SMILES	A549 tox	TrxR1 inh	Mito fusion act	TrxR1 substrate	Nrf2 block	IDH1 R132H inh	Resorufin autofl	IDH1 WT	mIDH1 confirm
COc1ccc(NC(=O)CN2CCCN(S(=O)(=O)c3ccc(F)cc3)CC2)c(OC)c1	-4%	15%	29%	4%	?	-3%	·	·	·
CC1(C)Cc2c(c(N3CCOCC3)nc3sc4c(NCc5ccco5)nnnc4c23)CS1	-11%	-12%	28%	3%	?	-6%	·	·	·
CCOC(=O)c1ccc(N2C(=O)c3n[nH]c(-c4cccs4)c3C2c2ccc(O)c(OC)c2)cc1 (stereo unspecified)	-15%	?	·	-5%	?	?	4	0%	14µM*
CC1=CC(C)(C)N2C(=O)C3(C(C#N)=C(N)Oc4cc(O)ccc43)c3c(C)c(C)cc1c32 (stereo unspecified)	?	5%	6%	-5%	·	23µM*	5	10%	20µM*
COc1cccc(-n2c(SCC(N)=O)nc3c(oc4ccccc43)c2=O)c1	-9%	14%	·	2%	4%	15%	·	·	·
COCCn1c(SCC(=O)N2CCc3ccccc3C2)nc2cc(Cl)ccc2c1=O	-11%	6%	23%	-4%	1%	26µM*	-7	8%	11µM*
CCOc1ccc(-n2c(=S)sc3c(=O)[nH]c(SCC(=O)NC(C)CC)nc32)cc1 (stereo unspecified)	-6%	-14%	3%	-5%	-3%	37µM*	0	8.9µM*	32µM*
COc1ccc(C2CC(=O)N(CC(=O)Nc3cccc(C)c3C)c3ccccc3S2)cc1OC (stereo unspecified)	-3%	20%	·	1%	-14%	-11%	·	·	·
O=C(NC1CCCC1)C(c1ccc(F)cc1)N(C(=O)Cc1cccs1)c1ccc2c(c1)OCCO2 (stereo unspecified)	-21%	3%[57.1 µM]	0%	8%[57.1 µM]	-27%	10µM*	6	-8%	6.3µM*
CC(C)c1ccc(NC(=O)C(c2ccccc2)N(Cc2ccco2)C(=O)CC2NC(=O)NC2=O)cc1 (stereo unspecified)	-15%	29%[57.1 µM]	-12%	9%[57.1 µM]	-23%	?	-4	5%	?
CCCNC(=O)Cn1nc(-c2ccc(F)cc2)c2cnc3ccc(F)cc3c21	1%	21%[57.1 µM]	·	8%[57.1 µM]	?	-11%	·	·	·
CCc1cc2c(=O)n(Cc3ccco3)c(SCC(=O)N3CCCc4ccccc43)nc2s1	-28%	?	0%	4%	26µM*	?	3	-2%	?
CNc1ccc(/C=C/c2ccnc3ccccc23)cc1	·	14%	·	-4%	·	·	·	·	·
Cc1cc(C)cc(N(C(=O)c2ccco2)C(C(=O)NC2CCCC2)c2ccncc2)c1 (stereo unspecified)	-12%	1%[57.1 µM]	-1%	5%[57.1 µM]	?	?	5	7%	45µM*
COc1ccccc1CNc1nc2ccc(C)cc2n2nnnc12	12%	-10%	·	-4%	?	13%	·	·	·
Cc1ccc(C)c(NC(=O)Cn2cc(C(=O)c3ccco3)c3ccccc32)c1	-1%	11%	·	-2%	-24%	-21%	·	·	·
COC(=O)C(Cc1ccccc1)NS(=O)(=O)c1cc(Br)ccc1Br (stereo unspecified)	-1%	13%	·	-1%	19%	·	·	·	·
CCCC(=O)C1=C(c2cccc(OC)c2)N(C(=O)CCC)n2c(C)nnc2S1	-2%	12%[57.1 µM]	·	6%[57.1 µM]	·	45µM*	-7	170%	45µM*
Cc1sc(NC(=O)c2ccco2)c(C(c2cccnc2)N2CCC(C)CC2)c1C (stereo unspecified)	-17%	?	?	12%	?	?	-5	1%	?
C=CCc1cccc(C=NNC(=O)CN2CCN(Cc3ccccc3)CC2)c1O	·	-11%[57.1 µM]	4%	-2%[57.1 µM]	·	·	·	·	·
C1=Cc2ccccc2/C1=C\c1cc2c3c(c1)CCCN3CCC2	·	?	·	8%	·	·	·	·	·
C[C@@H]1CN([C@H](C)CO)S(=O)(=O)c2ccc(C#Cc3ccccc3F)cc2O[C@H]1CN(C)C(=O)c1ccc2c(c1)OCO2	·	·	·	·	·	?	-1	5%	5.6µM*
Cc1ccn(CCC(=O)NC2CCCc3c2cnn3-c2cccc(C)c2C)n1 (stereo unspecified)	-3%	14%[57.1 µM]	-9%	6%[57.1 µM]	-16%	-8%	·	·	·
CCC(C)Sc1ccc([C@@H]2[C@@H]3C(=O)N(C)C(=O)[C@@H]3[C@]3(C(=O)OC)CCCCN23)cc1OC (stereo partly specified)	?	?	12%	-6%	-1%	35µM*	-7	1%	16µM*
COC(=O)c1ccc(NC2(C#N)C(=O)Nc3ccccc32)cc1 (stereo unspecified)	-7%	9%	-7%	1%	-15%	?	-1	64%	45µM*
Cc1nc2c(-c3ccccc3)c(C)nn2c(C)c1CCC(=O)N1CCN(c2ccc(F)cc2)CC1	-4%	26%	·	4%	-21%	-1%	·	·	·
COc1ccc(CN(CCC(c2ccccc2)c2ccc(OC(C)C)cc2)C(=O)CCl)cc1OC (stereo unspecified)	?	?	12%	-7%	-19%	?	-7	-17%	7.9µM*
O=C(O)CCN1C(=O)c2ccccc2C1=O	-2%	14%[57.1 µM]	-2%	9%[57.1 µM]	1%	0%	·	·	·
c1ccc(N(c2ccccc2)c2nc(-n3ccnc3)nc(-n3ccnc3)n2)cc1	12%	-2%	-25%	-9%	?	?	2	-3%	25µM*
CCC(Sc1nc(C)cc(=O)[nH]1)C(=O)Nc1sc2c(c1C#N)CCCC2 (stereo unspecified)	1%	17%	15%	4%	0%	-2%	·	·	·
